Screening results as filed in PubChem.
FEN1 inhibitor = human FEN1 inhibition; AID 588795; 390,000 compounds, 0.35% hits; P39748; Recombinant FEN1 flap cleavage, fluorescence, 15 min; Potency, µM (top dose mostly 114 µM), for inactives: at the top dose activity change, negative = inhibition, usual class: inhibitors; further: on the % scale 0 is the no-effect control and ±100 the full control effect; nearly all actives have a fitted effect of over 65% in size
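Nuclease activity of 10 nM FEN1 was measured after 15 min of room-temperature exposure to titrated compounds, by adding 50 nM flap substrate and reading plates at 0 and 15 min.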
Pol iota inh = blocks human DNA polymerase iota activity. 390,000 compounds, 1% hits. Pol iota fluorescent replication assay, 10 min. Q9UNA4. Potency, µM (highest dose often 115 µM), for inactives: at the highest dose activity, negative = inhibition, hits mostly inhibitors
Target sequence (Q9UNA4 whole entry, looked up): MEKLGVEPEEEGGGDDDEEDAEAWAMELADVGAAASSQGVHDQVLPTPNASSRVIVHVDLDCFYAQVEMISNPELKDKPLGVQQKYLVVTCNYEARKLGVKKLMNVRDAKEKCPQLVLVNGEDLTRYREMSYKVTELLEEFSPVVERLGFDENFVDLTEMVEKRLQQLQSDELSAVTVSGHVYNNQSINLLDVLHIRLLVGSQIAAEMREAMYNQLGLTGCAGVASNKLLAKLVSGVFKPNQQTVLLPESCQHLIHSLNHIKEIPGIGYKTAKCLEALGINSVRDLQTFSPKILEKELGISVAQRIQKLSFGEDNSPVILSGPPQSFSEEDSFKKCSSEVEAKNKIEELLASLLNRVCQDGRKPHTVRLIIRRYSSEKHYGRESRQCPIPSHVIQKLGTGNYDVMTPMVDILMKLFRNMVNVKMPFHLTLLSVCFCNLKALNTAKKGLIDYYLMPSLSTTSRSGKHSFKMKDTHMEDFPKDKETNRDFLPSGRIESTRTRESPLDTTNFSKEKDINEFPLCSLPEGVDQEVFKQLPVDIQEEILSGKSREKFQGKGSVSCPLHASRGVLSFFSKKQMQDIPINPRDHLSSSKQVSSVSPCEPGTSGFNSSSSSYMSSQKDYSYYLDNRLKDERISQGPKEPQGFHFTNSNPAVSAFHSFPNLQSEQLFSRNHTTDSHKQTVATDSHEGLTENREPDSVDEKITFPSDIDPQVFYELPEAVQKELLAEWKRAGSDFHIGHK
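Pol iota at 10 nM preincubated 15 min with compounds at room temperature; reaction started with fluorescent substrate, 50 nM final. Fluorescence read kinetically at 0 and 10 min; buffer-only wells as negative control.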
POLK inh = DNA polymerase kappa (human) inhibition; Q9UBT6; purified Pol kappa, fluorescent DNA synthesis assay, 10 min; Potency, µM (series often up to 107 µM), inactives show at the top dose activity, negative = inhibition, usual class: inhibitors; 400,000 compounds, 0.53% hits; further: on the % scale 0 is the no-effect control and ±100 the full control effect
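Fluorescent qHTS in 1536-well format: enzyme (10 nM) and compound sat 15 min at room temperature before 50 nM substrate (final) was added. Signal taken at 0 and 10 min; no-enzyme buffer wells were negative controls.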
Pol eta inh = blocks human DNA polymerase eta activity | recombinant Pol eta, fluorescent DNA replication assay | 390,000 compounds, 1.2% hits | Q9Y253 | Potency, µM (highest dose often 114 µM), without a hit: top-dose activity change, negative = inhibition, hits mostly inhibitors; further: on the % scale 0 is the no-effect control and ±100 the full control effect
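Pol eta at 10 nM preincubated with compounds 15 min at room temperature; reaction started with fluorescent substrate (50 nM final) and read kinetically at 0 and 10 min.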
Pol beta inh = DNA polymerase beta (human) inhibition | P06746 | Pol beta primer extension/strand displacement, fluorescence kinetic | Potency, µM (top dose mostly 114 µM), without a hit: at the highest dose activity change, negative = inhibition, actives largely listed as inhibitors | 340,000 compounds, 1.3% hits | AID 485314; further: on the % scale 0 is the no-effect control and ±100 the full control effect
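Pol beta (10 nM) was preincubated with compound for 15 min at room temperature. The reaction was then started with 50 nM substrate and read immediately and after a further 10 min at room temperature.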
WRN inhibitor = inhibitors of human WRN helicase; Q14191; Potency, µM (doses to about 114 µM), for inactives: at the top dose activity change, negative = inhibition, actives largely listed as inhibitors; WRN helicase unwinding, fluorescent forked duplex, kinetic; 360,000 compounds, 0.46% hits; further: on the % scale 0 is the no-effect control and ±100 the full control effect; nearly all actives have a fitted effect of over 55% in size
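WRN at 20 nM final was preincubated with compound for 15 min at room temperature; reaction started with 100 nM forked duplex oligonucleotide carrying fluorophore and quencher plus 2 mM ATP (final). Unwinding followed kinetically by red fluorescence (ex 525/em 598 nm).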
* hit, by the source's call; ? = inconclusive; . = no result given; ! = a repeat was not active; [ ] = dose if it differs, or a comment. An excerpt weighted towards active compounds, which were near 2.4% of everything screened. The call rests on the fitted dose curve; in most records, active means well fitted curve in the direction sought with a large enough effect; inconclusive means small, poorly fitted or top-dose-only effect, or another doubt; inactive means no such curve, though single readings can be large; an effect the other way counts as inactive or inconclusive. Potency means the concentration at half of the fitted maximal effect.

SMILES | FEN1 inhibitor | Pol iota inh | POLK inh | Pol eta inh | Pol beta inh | WRN inhibitor
Oc1ccc2c3c1O[C@H]1c4c(c5ccccc5n4Cc4ccccc4)C[C@@]4(O)C(C2)N(CC2CC2)CC[C@]314 | . | . | -4%[19.4 µM] | . | . | .
CC(=O)c1cccc(NC(=O)c2noc3c2CSc2ccccc2-3)c1 | 3% | 51% | 8% | 9% | 5% | .
Cc1cccc(NC(=O)c2cc3c(=O)n4ccccc4nc3n2C)c1C | 1% | -11% | -12% | -14% | ? | .
COc1cccc(N=Nc2c(O)[nH]c(=S)[nH]c2=O)c1 | -21% | ? | 0% | -10% | 1% | -14%
CC(C)(O)C1O[C@H]2CC[C@@]3(C)[C@@](O)(CC[C@H]4Cc5c([nH]c6ccccc56)[C@@]43C)C2=CC1=O (stereo not given in full) | . | . | -1%[19.4 µM] | . | . | .
C#Cc1cccc2c1c(C(=O)c1ccc(Cn3c(C)nc4cnccc43)c(F)c1)cn2C(=O)N(C)C | . | . | 8%[60.1 µM] | . | . | .
COc1ccccc1N1C(=O)NC(=O)/C(=C\c2cnn(-c3ccccc3)c2)C1=O | -3% | 18µM* | -18% | 40µM* | 25µM* | ?
O=C1NC(=S)NC(=O)C1c1ccccc1 | -11% | 8% | -7% | -5% | . | -6%
COc1cc(NCCCn2cnc(C(=O)Nc3ccc(C)c(C)c3)n2)cc(OC)c1OC | -11% | 27% | -4% | -18% | . | -5%
CN1CC[C@@]2(C)c3cc(O)ccc3N(C)C12 (stereo not given in full) | 10% | 28µM*! | -5%[60.1 µM] | ? | -8%[57.1 µM] | .
N#CC(C#N)=Cc1ccc(O)cc1 | . | . | -14%[60.1 µM] | . | . | .
CCOc1ccc(N2C(=O)NC(=O)/C(=C\c3cc(OC)c(OC)cc3[N+](=O)[O-])C2=O)cc1 | -4% | ? | -18% | -5% | 16% | ?
CN1C(=O)C(=Cc2ccccc2Oc2ccc(Cl)c(F)c2)C(=O)N(C)C1=O | -2% | -4% | -17% | ? | 19% | 50µM*
CCc1nnc(NC(=O)CSc2ccc(-c3ccco3)nn2)s1 | 2% | 14% | 1% | -20% | 14µM* | -1%
O=C1OC(c2cc(I)c(O)c(I)c2)(c2cc(I)c(O)c(I)c2)c2ccccc21 | . | . | 3.5µM* | . | . | .
C[CH2][Hg][S]c1ccccc1C(=O)O | 22µM* | ? | -17% | -12% | . | -6%[11.6 µM]
O=C1c2ccccc2-c2cc3ccccc3cc21 | ? | 8% | -16% | -17% | . | 9%
Cc1c(O)c(O)cc2c1CC=C1[C@]3(C)CC[C@]4(C)CC[C@@](C)(C(=O)O)CC4[C@]3(C)CC[C@]12C (stereo not given in full) | . | . | -6%[60.1 µM] | . | . | .
CC1(C)C(=O)CC[C@]2(C)C3C(=O)C=C4[C@H]5C[C@@](C)(C(=O)O)CC[C@]5(C)CC[C@]4(C)[C@]3(C)CC[C@@H]12 (stereo not given in full) | 1% | 19% | 5% | -15% | 45µM* | 18%
O=C(O)c1ccccc1SSc1ccccc1C(=O)O | -4% | ? | -11% | -8% | ? | -14%
COc1ccc(-n2c(/C=C3\C(=O)Nc4ccccc43)nc3ccccc3c2=O)cc1 | 2% | ? | -8% | -12% | 15% | 4%
O=[N+]([O-])c1cccc(C2N3CCCN23)c1 (stereo not given) | 5% | 17% | -1% | -17% | 91% | 3%
CCN(CC)C(=O)c1ccc2c(c1)C1C(Cl)C(Sc3ccccc3[N+](=O)[O-])CC1C(C(=O)O)N2 (stereo not given) | ? | ? | ? | 18µM* | 50µM* | -27%
O=C(O)c1cc[c]([Hg][Cl])cc1 | 25µM* | 1.8µM* | -4%[60.1 µM] | -11% | 14µM* | -2%
CC(C)Oc1cccc(C(=O)C2CCCN(Cc3ccon3)C2)c1 (stereo not given) | -13% | 34% | -6% | -17% | 0% | -11%
